From PubChem BioAssay (NCATS)
Several values for one entry are separate records, joined by “and”; a condition that tells them apart may be missing. Equal entries are not always repeated. Inconclusive results are not listed. Some structures have more than one record in an assay (separate samples or runs), and their calls can disagree. Activity calls are given as the source filed them. Unless noted, calls come from the whole dose curve; as a rule, active = well fitted curve in the direction sought with a large enough effect; inconclusive = small, poorly fitted or top-dose-only effect, or another doubt; inactive = no such curve, though single readings can be large; an effect the other way counts as inactive or inconclusive.

Tests used:
[1] = biological target: Cellular tumor antigen p53 (Homo sapiens) (UniProt P04637); assay: Primary qHTS for small molecule compounds that upregulate eGFP-tagged delta133p53alpha (in N-terminal) cells. (AID 2060322); conditions: NCI-H358 eGFP-delta133p53alpha fluorescence, 24 h; activation: stronger effect = higher value; note: nearly all actives have a fitted effect of over 75% in size; note: potency is the fitted concentration of half-maximal effect;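 for activation: cells pre-induced with doxycycline then dosed without doxycycline; series mostly up to about 56 µM; 0% = DMSO vehicle and 100% = reference activator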
In short: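 NCI-H358 cells pre-induced 24 h with 10 ng/ml doxycycline for eGFP-delta133p53alpha, plated dox-free and exposed 24 h at 37C to titrated compounds. Fixed, Hoechst-stained; gated GFP peak intensity by laser scanning cytometry, normalized to DMSO (0%) and 57.5 uM 5-azacytidine (100%).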

[2] = biological target: Aldehyde dehydrogenase, mitochondrial (Homo sapiens) (UniProt P05091); assay: qHTS for Inhibitors of the Aldehyde Dehydrogenase Family (ALDH2) Confirmatory screens (AID 2061303; active = well fitted inhibition curve with a large enough effect; title and protocol of this record describe different tests; note: nearly all actives have a fitted effect of over 45% in size; note: potency is the fitted concentration of half-maximal effect; for activity change, negative = inhibition: % is set by controls: 0 for no effect and ±100 for the full control effect)
[3] = qHTS for Inhibitors of the Aldehyde Dehydrogenase Family (ALDH1A2, ALDH1A3, ALDH2, ALDH3A1) (AID 2061307); note: nearly all actives have a fitted effect of over 50% in size; for Potency: test system not described further here; potency is the fitted concentration of half-maximal effect; for activity change, negative = inhibition: % is set by controls: 0 for no effect and ±100 for the full control effect
[4] = biological target: Aldehyde dehydrogenase, mitochondrial (Homo sapiens) (UniProt P05091); assay: qHTS for Inhibitors of the Aldehyde Dehydrogenase Family (ALDH2) Primary screen (AID 2061308); note: nearly all actives have a fitted effect of over 55% in size; note: potency is the fitted concentration of half-maximal effect;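 for activity change, negative = inhibition: plate controls were vehicle for no effect and reference inhibitor for full effect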
[5] = biological target: Retinaldehyde dehydrogenase 3 (Homo sapiens) (UniProt P47895); assay: qHTS for Inhibitors of the Aldehyde Dehydrogenase Family (ALDH1A3) Confirmatory screens (AID 2061311); note: nearly all actives have a fitted effect of over 60% in size; note: potency is the fitted concentration of half-maximal effect; for activity change, negative = inhibition: % is set by controls: 0 for no effect and ±100 for the full control effect
[6] = biological target: Retinal dehydrogenase 2 (Homo sapiens) (UniProt O94788); assay: qHTS for Inhibitors of the Aldehyde Dehydrogenase Family (ALDH1A2) Confirmation screens (AID 2061314); note: nearly all actives have a fitted effect of over 65% in size; note: potency is the fitted concentration of half-maximal effect
[7] = biological target: Aldehyde dehydrogenase 1A1 (Homo sapiens) (UniProt P00352); assay: qHTS for Inhibitors of the Aldehyde Dehydrogenase Family (ALDH1A1) Confirmatory screens (AID 2061316); note: nearly all actives have a fitted effect of over 65% in size; note: potency is the fitted concentration of half-maximal effect; for activity change, negative = inhibition: % is set by controls: 0 for no effect and ±100 for the full control effect
[8] = biological target: Retinaldehyde dehydrogenase 3 (Homo sapiens) (UniProt P47895); assay: qHTS for Inhibitors of the Aldehyde Dehydrogenase Family (ALDH1A3) Primary screen (AID 2061315);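 note: plate controls were DMSO vehicle for no effect and reference inhibitor for full effect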
[9] = biological target: Retinaldehyde dehydrogenase 3 (Homo sapiens) (UniProt P47895); assay: qHTS for Inhibitors of the Aldehyde Dehydrogenase Family (ALDH1A3) Validation screen (AID 2061312); note: nearly all actives have a fitted effect of over 45% in size; note: potency is the fitted concentration of half-maximal effect
[10] = BET inhibitor-based combinations targeting novel dependencies in MECOM-rearranged (r) AML: SET-2 cell line (AID 2202231); conditions: SET-2 AML cells viability, CellTiter-Glo luminescence, 48 h; viability: stronger effect = lower value, series mostly up to about 46 µM;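 note: plate controls were DMSO treated cells for no effect and wells without cells for full effect; nearly all actives have a fitted effect of over 35% in size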
In short: (§1)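 Luminescent ATP readout (CellTiter-Glo) after 48 hr drug exposure gives viability. Curves span 11 concentrations and are normalized to DMSO and empty wells. Activity is reported as area under the curve and its Z-transform within each cell line.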

[11] = BET inhibitor-based combinations targeting novel dependencies in MECOM-rearranged (r) AML: OCI-AML3 cell line (AID 2202232); conditions: Potency: OCI-AML3 viability; note: nearly all actives have a fitted effect of over 35% in size; note: potency is the fitted concentration of half-maximal effect
In short: as §1

[12] = BET inhibitor-based combinations targeting novel dependencies in MECOM-rearranged (r) AML: MV-4-11 cell line (AID 2202233); note: potency is the fitted concentration of half-maximal effect; nearly all actives have a fitted effect of over 45% in size
In short: (§2)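 Luminescent ATP readout (CellTiter-Glo, 15 min at room temperature) after 48 hr drug exposure gave viability. Dose-response curves, normalized to DMSO and empty-well controls, were summarized as area under the curve and its mean-centred Z-score.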

[13] = BET inhibitor-based combinations targeting novel dependencies in MECOM-rearranged (r) AML: HNT-34 cell line (AID 2202234); note: potency is the fitted concentration of half-maximal effect; nearly all actives have a fitted effect of over 35% in size
In short: as §2

[14] = BET inhibitor-based combinations targeting novel dependencies in MECOM-rearranged (r) AML: UCSD-AML1 cell line (AID 2202235); note: nearly all actives have a fitted effect of over 40% in size; note: potency is the fitted concentration of half-maximal effect
In short: as §2

[15] = BET inhibitor-based combinations targeting novel dependencies in MECOM-rearranged (r) AML: AML-194 cell line (AID 2202237;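 note: plate controls were vehicle wells for no effect and wells without cells for full effect; nearly all actives have a fitted effect of over 40% in size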)
In short: as §1

Cellular tumor antigen p53 (Homo sapiens), sequence (P04637 whole entry, looked up): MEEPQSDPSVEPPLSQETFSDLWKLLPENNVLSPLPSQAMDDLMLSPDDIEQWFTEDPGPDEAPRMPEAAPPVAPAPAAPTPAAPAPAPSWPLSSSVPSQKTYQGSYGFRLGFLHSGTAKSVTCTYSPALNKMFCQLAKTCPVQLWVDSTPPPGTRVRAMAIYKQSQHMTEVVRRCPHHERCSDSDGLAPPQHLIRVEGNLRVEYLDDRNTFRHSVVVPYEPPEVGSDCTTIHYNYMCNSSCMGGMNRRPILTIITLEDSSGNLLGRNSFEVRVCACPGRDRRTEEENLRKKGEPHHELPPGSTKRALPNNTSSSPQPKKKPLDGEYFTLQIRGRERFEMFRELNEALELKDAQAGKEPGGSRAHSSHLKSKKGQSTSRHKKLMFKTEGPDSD

COc1ccc(NC(=O)N2CCc3c2ccc2ccccc32)cc1N1CCN(C)CC1
inactive: activation [1] 8.59% | Potency [2] | Potency [3] | Potency [4] | Potency [5] | Potency [6] | Potency [7]

COc1ccc(CC2NCCc3c2[nH]c2ccc(C)cc32)cc1OC (stereo not given)
inactive: activation [1] 5.25% | Potency [2] | Potency [3] | Potency [4] | Potency [5] | Potency [6] | Potency [8] | Potency [7]

Cc1cn(C[C@H](N)C(=O)O)c(=O)n(Cc2ccsc2C(=O)O)c1=O
active: Potency [9] 12.6 µM
inactive: activation [1] 15.3% | Potency [2] | Potency [3] | Potency [4] | Potency [5] | Potency [8] | Potency [7]

CCNC(=O)OC1CCN(c2nncc3cc(OC)c(OC)cc23)CC1
inactive: activation [1] -7.67% | Potency [2] | Potency [3] | Potency [4] | Potency [5] | Potency [6] | Potency [8] | Potency [7]

CC1(C)C[C@H]2C=C(C=O)[C@]3(C(=O)O)C[C@]3(C)[C@H]2C1
inactive: activation [1] 18.8% | Potency [2] | Potency [3] | Potency [4] | Potency [5] | Potency [6] | Potency [8] | Potency [7]

CCN(CC)CCOCCOC(=O)C(CC)(CC)c1ccccc1
inactive: activation [1] -4.3% | Potency [2] | Potency [3] | Potency [4] | activity change, negative = inhibition [5] -17.9% [at 0.022 µM] | Potency [9] | Potency [6] | Potency [8] | Potency [7]

O=C(CCN1CCN(C(=O)OCc2cc(Cl)cc(Cl)c2)CC1)c1ccc2[nH]c(=O)oc2c1
inactive: activation [1] 10.1% | Potency [9] | Potency [8] | viability [10] 95.2%
252 nM (active) and inactive: Potency [6]
active: Potency [2] 283 nM and 5.62 µM | Potency [3] 0.201 µM | Potency [4] 0.158 µM | Potency [5] 1.42 µM | Potency [7] 0.252 µM | Potency [11] 18.6 µM | Potency [12] 26.3 µM

Cc1cc(Cl)ccc1COc1ccnn1-c1cc(C(=O)O)ccn1
inactive: activation [1] 5.67% | Potency [2] | Potency [3] | Potency [4] | Potency [5] | Potency [6] | Potency [8]

N#Cc1ccc(-c2cnc3[nH]cc(NC(=O)c4cccnc4)c3c2)cc1
inactive: activation [1] -4.46% | Potency [4] | Potency [8]
active: Potency [2] 3.57 µM | Potency [3] 1.59 µM | Potency [5] 3.16 µM | Potency [6] 2.83 µM | Potency [7] 12.7 µM

CCC(C)C(N)C(=O)NCCN1CCOCC1 (stereo not given)
inactive: activation [1] 23% | Potency [2] | Potency [3] | Potency [4] | Potency [5] | Potency [6] | Potency [8] | Potency [7]

O=C(Nc1cc(C(F)(F)F)cc(C(F)(F)F)c1)c1cnc(Cl)nc1C(F)(F)F
inactive: Potency [2] | Potency [3] | Potency [4] | Potency [5] | Potency [9] | Potency [6] | Potency [8] | Potency [7]
active: Potency [1] 30.1 µM

NCc1ccc(OCCCc2sc(-c3ccc4c(c3)/C(=N/Nc3nc5ccccc5s3)CCC4)nc2C(=O)O)cc1
active: Potency [4] 31.6 µM | Potency [5] 14.2 µM | Potency [9] 7.08 µM | Potency [13] 0.166 µM | Potency [14] 0.209 µM
inactive: activation [1] 7.64% | Potency [2] | Potency [3] | Potency [6] | Potency [11] | Potency [15]

NC(Cc1c[nH]c2ccccc12)C(=O)NC(CCC(=O)O)C(=O)O (stereo not given)
inactive: activation [1] -0.955% | Potency [2] | Potency [3] | Potency [4] | Potency [5] | Potency [9] | Potency [6] | Potency [8] | Potency [7]

CC(O)(C#Cc1ccc2c(c1)N(c1nc(N)ncc1Cl)CC2)c1nccs1 (stereo not given)
inactive: activation [1] -1.22% | Potency [2] | Potency [3] | Potency [4] | Potency [5] | Potency [6] | Potency [8] | Potency [14]
